Laboratory results from the supplement of paper PMC10849652.
Targets with a hit are over-represented here; the source holds about 7,900 in all. About 0.6% of all pairs of compound and target were hits.

Compound: C#Cc1cccc(Nc2ncnc3cc(OCCOC)c(OCCOC)cc23)c1 [erlotinib]
Experiment: log2 fold change, soluble protein after heating vs DMSO (PISA); higher = thermal stabilisation; K562 cells, 10 uM, 30 min; active = over 0.2 and 3.5 SD of the protein, either way, in both replicates (recomputed)
In short: (§1)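 Thermal stability values are relative to control samples and come from duplicates. They are expressed as log2 fold changes. For measurement, K562 cells (2×10^6 cells/mL) received 10 μM compound for 30 min, and aliquots were heated for 3 min over 48°C-58°C, pooled, and extracted at 4°C in PBS with 0.5% NP-40. Soluble protein, the supernatant after 21,000xg for 90 min, was quantified by TMTpro 16plex LC-MS/MS with equalised channel sums.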

Sequence of UniProt Q4G0J3 (Q4G0J3 whole entry, looked up): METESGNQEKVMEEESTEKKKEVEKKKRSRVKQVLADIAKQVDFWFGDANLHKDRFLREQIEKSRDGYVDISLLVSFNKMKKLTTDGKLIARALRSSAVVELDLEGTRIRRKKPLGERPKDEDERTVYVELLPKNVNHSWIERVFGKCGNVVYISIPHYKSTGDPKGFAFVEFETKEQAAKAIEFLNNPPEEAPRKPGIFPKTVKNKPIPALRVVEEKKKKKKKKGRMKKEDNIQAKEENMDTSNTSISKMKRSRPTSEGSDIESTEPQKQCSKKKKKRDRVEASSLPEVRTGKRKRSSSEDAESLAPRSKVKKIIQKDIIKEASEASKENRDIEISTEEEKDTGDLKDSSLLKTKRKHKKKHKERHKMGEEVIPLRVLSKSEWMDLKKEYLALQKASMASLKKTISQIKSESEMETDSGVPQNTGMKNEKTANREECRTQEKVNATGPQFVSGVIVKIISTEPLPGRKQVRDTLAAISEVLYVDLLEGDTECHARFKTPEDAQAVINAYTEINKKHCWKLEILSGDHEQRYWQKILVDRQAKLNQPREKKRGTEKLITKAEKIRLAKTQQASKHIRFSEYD
Sequence of UniProt Q9Y383 (Q9Y383 whole entry, looked up): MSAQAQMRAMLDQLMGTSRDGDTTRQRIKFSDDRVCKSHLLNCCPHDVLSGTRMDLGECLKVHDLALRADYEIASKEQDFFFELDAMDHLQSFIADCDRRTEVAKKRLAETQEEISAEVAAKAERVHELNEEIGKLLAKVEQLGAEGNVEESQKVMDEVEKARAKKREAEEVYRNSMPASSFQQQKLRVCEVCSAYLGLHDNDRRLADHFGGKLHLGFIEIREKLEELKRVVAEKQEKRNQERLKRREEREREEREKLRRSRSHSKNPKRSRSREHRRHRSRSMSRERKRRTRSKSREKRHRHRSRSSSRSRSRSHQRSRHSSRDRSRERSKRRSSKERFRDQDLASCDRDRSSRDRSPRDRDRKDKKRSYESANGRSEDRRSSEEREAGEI
Sequence of UniProt Q6UWB1 (Q6UWB1 whole entry, looked up): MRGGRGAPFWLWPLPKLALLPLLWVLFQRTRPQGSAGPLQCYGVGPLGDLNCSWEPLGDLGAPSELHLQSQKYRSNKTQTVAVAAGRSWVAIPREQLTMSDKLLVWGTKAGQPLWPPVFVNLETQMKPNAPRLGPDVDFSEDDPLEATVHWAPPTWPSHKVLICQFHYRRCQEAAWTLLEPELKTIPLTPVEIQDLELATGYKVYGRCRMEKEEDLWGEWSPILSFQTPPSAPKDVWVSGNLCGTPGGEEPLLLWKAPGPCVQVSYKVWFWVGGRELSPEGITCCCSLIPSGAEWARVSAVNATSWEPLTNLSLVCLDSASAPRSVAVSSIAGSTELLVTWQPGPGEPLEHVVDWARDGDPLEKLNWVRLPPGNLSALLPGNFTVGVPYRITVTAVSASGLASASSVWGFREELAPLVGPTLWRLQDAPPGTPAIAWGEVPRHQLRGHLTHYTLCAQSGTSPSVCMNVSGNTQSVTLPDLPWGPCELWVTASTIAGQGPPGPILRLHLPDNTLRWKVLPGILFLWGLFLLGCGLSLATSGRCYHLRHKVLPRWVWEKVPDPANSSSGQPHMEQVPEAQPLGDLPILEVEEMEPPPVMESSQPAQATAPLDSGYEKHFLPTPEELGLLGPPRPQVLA
Sequence of UniProt Q14739 (Q14739 whole entry, looked up): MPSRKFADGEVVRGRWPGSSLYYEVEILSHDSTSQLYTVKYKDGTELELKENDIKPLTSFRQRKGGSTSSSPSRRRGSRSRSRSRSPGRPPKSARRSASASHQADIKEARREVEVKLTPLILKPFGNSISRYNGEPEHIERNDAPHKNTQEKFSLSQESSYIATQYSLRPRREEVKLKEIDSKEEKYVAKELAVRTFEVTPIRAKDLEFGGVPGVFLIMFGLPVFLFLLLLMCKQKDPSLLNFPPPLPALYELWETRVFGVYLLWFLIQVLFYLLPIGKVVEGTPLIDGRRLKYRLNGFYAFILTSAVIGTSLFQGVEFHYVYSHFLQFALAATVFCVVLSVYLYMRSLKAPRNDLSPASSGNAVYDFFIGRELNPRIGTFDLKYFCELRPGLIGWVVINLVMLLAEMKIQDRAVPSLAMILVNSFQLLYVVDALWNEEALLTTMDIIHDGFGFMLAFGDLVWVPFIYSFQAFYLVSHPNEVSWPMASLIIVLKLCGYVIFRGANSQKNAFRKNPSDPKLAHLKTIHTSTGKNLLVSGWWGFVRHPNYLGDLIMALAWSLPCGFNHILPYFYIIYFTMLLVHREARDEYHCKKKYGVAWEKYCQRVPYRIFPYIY
Sequence of UniProt Q96LU5 (Q96LU5 whole entry, looked up): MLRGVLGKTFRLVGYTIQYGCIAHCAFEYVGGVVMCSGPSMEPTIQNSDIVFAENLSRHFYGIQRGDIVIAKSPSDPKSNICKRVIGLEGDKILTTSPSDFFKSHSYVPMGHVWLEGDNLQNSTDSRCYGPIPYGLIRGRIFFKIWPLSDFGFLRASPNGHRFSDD
Sequence of UniProt Q9BY66 (Q9BY66 whole entry, looked up): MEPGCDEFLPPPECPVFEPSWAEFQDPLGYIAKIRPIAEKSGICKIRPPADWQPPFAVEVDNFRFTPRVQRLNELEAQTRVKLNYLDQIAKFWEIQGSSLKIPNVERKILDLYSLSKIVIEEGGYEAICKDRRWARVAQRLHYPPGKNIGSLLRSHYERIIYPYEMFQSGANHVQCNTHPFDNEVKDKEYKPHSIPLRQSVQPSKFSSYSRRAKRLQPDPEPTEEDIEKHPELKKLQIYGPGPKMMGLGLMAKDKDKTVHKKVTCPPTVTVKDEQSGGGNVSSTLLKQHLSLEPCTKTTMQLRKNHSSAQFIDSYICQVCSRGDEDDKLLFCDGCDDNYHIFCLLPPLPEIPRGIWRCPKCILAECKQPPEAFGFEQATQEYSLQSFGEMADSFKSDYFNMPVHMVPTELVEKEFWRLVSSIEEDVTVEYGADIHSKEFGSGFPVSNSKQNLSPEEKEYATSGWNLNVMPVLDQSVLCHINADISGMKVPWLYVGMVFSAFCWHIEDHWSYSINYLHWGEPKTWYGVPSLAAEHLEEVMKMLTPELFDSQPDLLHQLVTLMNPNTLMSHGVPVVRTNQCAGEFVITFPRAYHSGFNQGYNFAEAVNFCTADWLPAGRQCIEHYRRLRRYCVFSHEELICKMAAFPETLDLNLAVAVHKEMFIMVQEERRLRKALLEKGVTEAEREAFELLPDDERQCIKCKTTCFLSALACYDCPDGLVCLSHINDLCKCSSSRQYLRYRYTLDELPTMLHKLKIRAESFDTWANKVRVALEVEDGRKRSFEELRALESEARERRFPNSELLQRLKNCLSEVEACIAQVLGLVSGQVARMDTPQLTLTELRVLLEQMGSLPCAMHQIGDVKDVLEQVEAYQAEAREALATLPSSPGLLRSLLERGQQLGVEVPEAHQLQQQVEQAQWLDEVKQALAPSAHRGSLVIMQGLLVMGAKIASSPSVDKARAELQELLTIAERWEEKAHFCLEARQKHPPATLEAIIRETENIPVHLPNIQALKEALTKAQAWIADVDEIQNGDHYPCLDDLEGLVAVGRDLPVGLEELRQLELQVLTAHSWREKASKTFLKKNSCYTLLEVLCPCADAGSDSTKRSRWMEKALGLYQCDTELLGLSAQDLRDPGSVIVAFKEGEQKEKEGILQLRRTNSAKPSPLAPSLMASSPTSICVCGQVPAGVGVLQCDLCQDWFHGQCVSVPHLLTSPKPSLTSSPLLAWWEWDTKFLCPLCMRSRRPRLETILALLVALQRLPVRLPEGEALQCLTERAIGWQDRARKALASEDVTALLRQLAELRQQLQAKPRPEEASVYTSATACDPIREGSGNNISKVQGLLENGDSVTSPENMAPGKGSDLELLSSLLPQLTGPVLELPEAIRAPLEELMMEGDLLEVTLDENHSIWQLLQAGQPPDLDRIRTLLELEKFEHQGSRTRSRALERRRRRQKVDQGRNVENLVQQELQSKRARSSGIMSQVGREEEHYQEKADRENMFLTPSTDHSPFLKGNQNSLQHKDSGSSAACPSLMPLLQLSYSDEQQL
Sequence of UniProt Q12906 (Q12906 whole entry, looked up): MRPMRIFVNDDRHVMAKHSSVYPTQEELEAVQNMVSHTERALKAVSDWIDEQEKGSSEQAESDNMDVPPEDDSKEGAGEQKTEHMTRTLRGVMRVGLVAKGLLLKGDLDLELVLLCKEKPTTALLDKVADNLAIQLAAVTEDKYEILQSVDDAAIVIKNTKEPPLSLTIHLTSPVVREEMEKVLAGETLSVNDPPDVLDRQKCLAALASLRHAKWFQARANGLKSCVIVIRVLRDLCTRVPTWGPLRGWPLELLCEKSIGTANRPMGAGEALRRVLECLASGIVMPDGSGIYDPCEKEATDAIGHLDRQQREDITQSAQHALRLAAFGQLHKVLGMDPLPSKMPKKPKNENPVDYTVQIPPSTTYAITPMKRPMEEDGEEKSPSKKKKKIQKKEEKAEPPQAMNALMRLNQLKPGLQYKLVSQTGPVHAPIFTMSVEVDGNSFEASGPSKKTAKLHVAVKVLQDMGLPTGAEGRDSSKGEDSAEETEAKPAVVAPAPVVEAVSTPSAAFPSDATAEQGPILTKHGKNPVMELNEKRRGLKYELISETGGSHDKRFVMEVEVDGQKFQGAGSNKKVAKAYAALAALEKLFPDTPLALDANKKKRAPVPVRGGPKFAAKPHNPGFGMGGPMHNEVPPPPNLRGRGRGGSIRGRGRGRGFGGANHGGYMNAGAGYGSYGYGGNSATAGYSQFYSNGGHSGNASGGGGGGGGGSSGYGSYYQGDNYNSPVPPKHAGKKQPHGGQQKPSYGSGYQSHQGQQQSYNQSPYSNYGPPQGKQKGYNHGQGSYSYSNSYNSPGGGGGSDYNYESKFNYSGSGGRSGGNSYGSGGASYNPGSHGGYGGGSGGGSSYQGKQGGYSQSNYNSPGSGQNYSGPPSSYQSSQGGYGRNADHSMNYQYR
Sequence of UniProt O14880 (O14880 whole entry, looked up): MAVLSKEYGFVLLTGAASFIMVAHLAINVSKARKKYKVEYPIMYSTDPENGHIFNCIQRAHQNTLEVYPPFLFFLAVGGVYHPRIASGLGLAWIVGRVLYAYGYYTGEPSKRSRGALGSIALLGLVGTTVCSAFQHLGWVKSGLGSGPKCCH

Row | Target | log2 fold change
1 | MAPK9 (UniProt P45984) | 0.007 (inactive)
2 | MGST3 (UniProt O14880) | -0.025 (inactive)
3 | INTS7 (UniProt Q9NVH2) | 0.39 (inactive)
4 | LARP1 (UniProt Q6PKG0) | -0.051 (inactive)
5 | KDM5D isoform 3 (UniProt Q9BY66) | -0.036 (inactive)
6 | MAP2K1 (UniProt Q02750) | -0.012 (inactive)
7 | MAP3K20 (UniProt Q9NYL2) | 0.014 (inactive)
8 | LUC7L3 (UniProt O95232) | 0.011 (inactive)
9 | LBR (UniProt Q14739) | 0.009 (inactive)
10 | L2HGDH (UniProt Q9H9P8) | 0.027 (inactive)
11 | KDM3B (UniProt Q7LBC6) | 0.029 (inactive)
12 | LUC7L2 (UniProt Q9Y383) | -0.001 (inactive)
13 | MFN2 (UniProt O95140) | 0.027 (inactive)
14 | IPO9 (UniProt Q96P70) | -0.021 (inactive)
15 | LSR (UniProt Q86X29) | 0.022 (inactive)
16 | MAP4 (UniProt P27816) | 0.003 (inactive)
17 | LARP7 isoform 3 (UniProt Q4G0J3) | 0.01 (inactive)
18 | MFF (UniProt Q9GZY8) | 0.02 (inactive)
19 | METTL18 (UniProt O95568) | -0.042 (inactive)
20 | ILF3 isoform 7 (UniProt Q12906) | -0.068 (inactive)

Row | Target | log2 fold change
21 | LAMP2 (UniProt P13473) | 0.035 (inactive)
22 | LRPPRC (UniProt P42704) | 0.265 (inactive)
23 | MAPKAPK3 (UniProt Q16644) | 0.034 (inactive)
24 | MDC1 (UniProt Q14676) | 0.056 (inactive)
25 | MAPKAPK5 (UniProt Q8IW41) | 0.249 (active)
26 | KRAS isoform 2 (UniProt P01116) | -0.035 (inactive)
27 | LTO1 (UniProt Q8WV07) | -0.095 (inactive)
28 | MEAK7 (UniProt Q6P9B6) | 0.015 (inactive)
29 | KPNA6 (UniProt O60684) | 0.077 (inactive)
30 | LSS (UniProt P48449) | 0.293 (inactive)
31 | MARK3 (UniProt P27448) | 0.009 (inactive)
32 | KIFBP (UniProt Q96EK5) | -0.034 (inactive)
33 | LUZP1 (UniProt Q86V48) | -0.094 (inactive)
34 | MARK2 (UniProt E9PC69) | 0.12 (inactive)
35 | IRF2BPL (UniProt Q9H1B7) | -0.021 (inactive)
36 | MFN1 (UniProt Q8IWA4) | -0.002 (inactive)
37 | LUC7L (UniProt Q9NQ29) | -0.084 (inactive)
38 | IMMP1L (UniProt Q96LU5) | 0.053 (inactive)
39 | IL27RA (UniProt Q6UWB1) | -0.082 (inactive)

Compound: C/C(=N\NC(=O)C1=CC(=CC=C1)S(=O)(=O)N2CCOCC2)/C3=C(C=CC(=C3)Cl)O
Experiment: as above
In short: as §1

Row | Target | log2 fold change
40 | MAPK9 (UniProt P45984) | 0.027 (inactive)
41 | MGST3 (UniProt O14880) | -0.03 (inactive)
42 | INTS7 (UniProt Q9NVH2) | 0.067 (inactive)
43 | LARP1 (UniProt Q6PKG0) | 0.002 (inactive)
44 | KDM5D isoform 3 (UniProt Q9BY66) | -0.142 (inactive)
45 | MAP2K1 (UniProt Q02750) | 0.001 (inactive)
46 | MAP3K20 (UniProt Q9NYL2) | -0.013 (inactive)
47 | LUC7L3 (UniProt O95232) | 0.033 (inactive)
48 | LBR (UniProt Q14739) | 0.122 (inactive)
49 | L2HGDH (UniProt Q9H9P8) | 0.169 (inactive)
50 | KDM3B (UniProt Q7LBC6) | 0.051 (inactive)
51 | LUC7L2 (UniProt Q9Y383) | 0.122 (inactive)
52 | MFN2 (UniProt O95140) | 0.049 (inactive)
53 | IPO9 (UniProt Q96P70) | 0.073 (inactive)
54 | LSR (UniProt Q86X29) | 0.022 (inactive)
55 | MAP4 (UniProt P27816) | -0.041 (inactive)
56 | LARP7 isoform 3 (UniProt Q4G0J3) | 0.119 (inactive)
57 | MFF (UniProt Q9GZY8) | -0.022 (inactive)
58 | METTL18 (UniProt O95568) | -0.037 (inactive)
59 | ILF3 isoform 7 (UniProt Q12906) | -0.084 (inactive)

Row | Target | log2 fold change
60 | LAMP2 (UniProt P13473) | 0 (inactive)
61 | LRPPRC (UniProt P42704) | 0.526 (inactive)
62 | MAPKAPK3 (UniProt Q16644) | -0.012 (inactive)
63 | MDC1 (UniProt Q14676) | -0.284 (inactive)
64 | MAPKAPK5 (UniProt Q8IW41) | -0.249 (inactive)
65 | KRAS isoform 2 (UniProt P01116) | -0.011 (inactive)
66 | LTO1 (UniProt Q8WV07) | 0.072 (inactive)
67 | MEAK7 (UniProt Q6P9B6) | -0.005 (inactive)
68 | KPNA6 (UniProt O60684) | 0.108 (inactive)
69 | LSS (UniProt P48449) | 0.073 (inactive)
70 | MARK3 (UniProt P27448) | 0.116 (inactive)
71 | KIFBP (UniProt Q96EK5) | 0.147 (inactive)
72 | LUZP1 (UniProt Q86V48) | -0.035 (inactive)
73 | MARK2 (UniProt E9PC69) | 0.091 (inactive)
74 | IRF2BPL (UniProt Q9H1B7) | 0.023 (inactive)
75 | MFN1 (UniProt Q8IWA4) | -0.026 (inactive)
76 | LUC7L (UniProt Q9NQ29) | 0.043 (inactive)
77 | IMMP1L (UniProt Q96LU5) | -0.018 (inactive)
78 | IL27RA (UniProt Q6UWB1) | 0.04 (inactive)
